# Inconclusive results are not listed. Where a call stands in place of a potency, no number is given. Activity calls are given as the source filed them. Calls follow the shape of the dose curve; as a rule, active = well fitted inhibition curve with a large enough effect; inconclusive = small, poorly fitted or top-dose-only effect; inactive = flat fitted curve, though single readings scatter.
# Key:
# Test in all cases: qHTS profiling for inhibitors of Plasmodium falciparum proliferation (AID 504749); also: nearly all actives have a fitted effect of over 60% in size
# Details in all cases: P. falciparum in erythrocytes, SYBR Green DNA, 72 h; series mostly up to 28.7 µM
# P93_24 = tested on: P93_24
# Summary of the method: (§1)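 Each compound contacts P. falciparum-infected red blood cells for 72 h at 37 C; lysis buffer (Tris, EDTA, saponin, Triton X, SYBR Green I) is added and fluorescence measured next morning; values normalized to controls.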
# P94_40 = tested on: P94_40
# Summary of the method: as §1
# PC26 = tested on: PC26
# Summary of the method: as §1
# PC49 = tested on: PC49
# Summary of the method: as §1
# SC27B = tested on: SC27B
# Summary of the method: as §1
# TAB113 = tested on: TAB113
# Summary of the method: as §1
# TAB165 = tested on: TAB165
# Summary of the method: as §1
# PC15 = tested on: PC15
# Summary of the method: as §1
# PAD = tested on: PAD
# Summary of the method: as §1
# TAB109 = tested on: TAB109
# Summary of the method: as §1
# Potency is read from the fitted curve at half-maximal effect.
Compound,Potency (P93_24),Potency (P94_40),Potency (PC26),Potency (PC49),Potency (SC27B),Potency (TAB113),Potency (TAB165),Potency (PC15),Potency (PAD),Potency (TAB109)
CC(=O)O[C@]1(C(C)=O)CC[C@H]2[C@@H]3C=C(Cl)C4=CC(=O)CC[C@]4(C)[C@H]3CC[C@@]21C,11.2 µM (active),11.2 µM (active),13.5 µM (active),inactive,8.91 µM (active),7.08 µM (active),–,–,–,–
CC(C)(C)CC(C)(C)c1ccc(O)c(-n2nc3ccccc3n2)c1,10 µM (active),–,inactive,10 µM (active),11.2 µM (active),10 µM (active),12.6 µM (active),–,–,–
Clc1cccc(C(c2ccc3nc[nH]c3c2)n2ccnc2)c1 (configuration not stated),7.08 µM (active),–,–,inactive,10 µM (active),–,7.94 µM (active),12.6 µM (active),–,–
CC(=O)N[C@@H](CCC(=O)O)C(=O)O,inactive,–,inactive,inactive,inactive,inactive,inactive,inactive,inactive,inactive
Cc1ccc(-c2ncc(Cl)cc2-c2ccc(S(C)(=O)=O)cc2)cn1,–,11.2 µM (active),–,–,–,–,–,–,–,–
CCOC(=O)c1c(N)sc2c1CCN(Cc1ccccc1)C2,5.01 µM (active),5.62 µM (active),5.36 µM (active),5.01 µM (active),10 µM (active),11.2 µM (active),5.01 µM (active),–,–,4.47 µM (active)
O[C@@H](c1cc(C(F)(F)F)nc2c(C(F)(F)F)cccc12)[C@H]1CCCCN1,0.0316 µM (active),0.0126 µM (active),0.0478 µM (active),–,0.0251 µM (active),0.01 µM (active),0.0316 µM (active),–,0.0112 µM (active),0.0158 µM (active)
Oc1c(Cl)cc(Cl)c(Cl)c1Cc1c(O)c(Cl)cc(Cl)c1Cl,8.91 µM (active),–,–,8.91 µM (active),10 µM (active),12.6 µM (active),7.94 µM (active),–,–,11.2 µM (active)
CC(C)=CCOc1ccc(/C=C/C(=O)c2ccc(OCC=C(C)C)cc2OCC(=O)O)cc1,inactive,inactive,–,inactive,inactive,inactive,inactive,inactive,inactive,inactive
CC(C)NCC(O)c1ccc2ccccc2c1 (configuration not stated),8.91 µM (active),5.01 µM (active),7.57 µM (active),–,8.91 µM (active),4.47 µM (active),10 µM (active),7.94 µM (active),3.98 µM (active),8.91 µM (active)
CN1CCc2cccc3c2[C@H]1Cc1ccc(O)c(O)c1-3,7.94 µM (active),3.98 µM (active),15.1 µM (active),–,–,–,7.08 µM (active),8.91 µM (active),11.2 µM (active),8.91 µM (active)
COc1ccc(C(=O)c2ccccc2O)c(O)c1,inactive,–,–,inactive,–,inactive,–,inactive,–,inactive
COc1ccc(CCN(C)CCCN2CCc3cc(OC)c(OC)cc3CC2=O)cc1OC,–,inactive,inactive,inactive,inactive,inactive,inactive,inactive,inactive,inactive
OCCOCCN1CCN(C2=Nc3ccccc3Sc3ccccc32)CC1,inactive,inactive,–,inactive,inactive,inactive,inactive,inactive,inactive,inactive
OC1C(O)C(O)C(O)C(O)C1O (configuration not stated),–,inactive,inactive,inactive,inactive,inactive,inactive,inactive,inactive,inactive
CCc1ccc(C(=O)C(C)CN2CCCCC2)cc1 (configuration not stated),–,inactive,inactive,inactive,inactive,inactive,inactive,inactive,inactive,inactive
Cc1cc(-c2ccccc2)nnc1NCCN1CCOCC1,inactive,inactive,inactive,inactive,inactive,inactive,inactive,–,–,–
CCC(C(=O)OCCOCCN(CC)CC)c1ccccc1 (configuration not stated),inactive,–,inactive,inactive,inactive,inactive,inactive,inactive,inactive,–
COc1cc(N)c(Cl)cc1C(=O)NC1CCN(Cc2ccccc2)CC1,inactive,inactive,–,inactive,inactive,inactive,–,inactive,inactive,inactive
C/C=C/c1ccc(O)c(OC)c1,–,inactive,inactive,inactive,inactive,inactive,inactive,inactive,inactive,inactive
CCOCCn1c(N2CCCN(C)CC2)nc2ccccc21,inactive,inactive,–,–,inactive,inactive,inactive,–,–,–
CC(=O)NCCCCCC(=O)O,inactive,inactive,–,inactive,inactive,inactive,inactive,inactive,inactive,inactive
NC(N)=NN=C(/C=C/c1ccc([N+](=O)[O-])o1)/C=C/c1ccc([N+](=O)[O-])o1,12.6 µM (active),–,–,11.2 µM (active),–,–,7.94 µM (active),–,10 µM (active),7.08 µM (active)
Cn1c(=O)c2[nH]c(Br)nc2n(C)c1=O,inactive,–,inactive,inactive,inactive,inactive,inactive,inactive,inactive,–
O=C(c1ccc(F)cc1)C1CCN(CCn2c(=S)[nH]c3ccccc3c2=O)CC1,3.98 µM (active),3.16 µM (active),8.49 µM (active),11.2 µM (active),3.16 µM (active),3.98 µM (active),5.01 µM (active),–,8.91 µM (active),4.47 µM (active)
C#C[C@]1(OC(C)=O)CC[C@H]2[C@@H]3CCC4=C/C(=N/O)CC[C@@H]4[C@H]3CC[C@@]21CC,inactive,inactive,–,inactive,inactive,inactive,inactive,inactive,inactive,inactive
Cc1ncc(CO)c(C=O)c1O,inactive,inactive,–,inactive,inactive,inactive,inactive,inactive,inactive,inactive
O=C(Nc1cccc(C2=NCCN2)c1)Nc1cccc(C2=NCCN2)c1,1.78 µM (active),1.12 µM (active),8.49 µM (active),5.62 µM (active),–,7.94 µM (active),2.51 µM (active),3.98 µM (active),3.16 µM (active),2.82 µM (active)
C[N+]1(C)CCC(=C(c2ccccc2)c2ccccc2)CC1,inactive,inactive,inactive,inactive,inactive,inactive,–,–,inactive,inactive
CC(C)Nc1cccnc1N1CCN(C(=O)c2cc3cc(NS(C)(=O)=O)ccc3[nH]2)CC1,–,inactive,inactive,inactive,inactive,inactive,inactive,inactive,inactive,inactive

# From PubChem BioAssay (NCATS)
